About 840 (25%) of roughly 3,400 compounds were called active. About 11% were inconclusive and are not listed.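 The calls were made as follows: active = fitted half-maximal concentration of signal decrease at or below twice the sample's top tested concentration; inconclusive = flat curve between -70 and -30 percent, or poor fit; inactive = flat within 30 percent, signal rise, or potency above limit.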 These entries were drawn from the full list. Entries with a potency or affinity are not part of this list.
Assay: inhibitors of Toxoplasma growth in IFN-γ-primed HeLa – cell-based, ME49Luc, luciferase, 72 h, dose response (AID 1259418)
Conditions: T. gondii ME49Luc in IFN-y HeLa, active compounds read low, -100% = high-dose IFN-γ control wells; at 19.5 µM unless noted

| Compound | max activity |
| --- | --- |
| Cc1ccc(Nc2nc(N)nc(CN3CCc4ccccc4C3)n2)cc1 | 19.9% [at 5 µM] (inactive) |
| CCc1nc(OCC(=O)Nc2cc(F)ccc2F)c2ccccc2n1 | 14.2% (inactive) |
| COCCn1cc2c(n1)C(CNC(=O)CS(C)(=O)=O)OCC2 (centres undefined) | 15.6% (inactive) |
| Cc1noc(C)c1C1CCCN1C(=O)Cn1nc(C(F)(F)F)c2c1CCCC2 (centres undefined) | -14% [at 0.35 µM] (inactive) |
| O=C(c1ccc(Cn2cncn2)cc1)N1CCC(N2CCCCC2)CC1 | 4.24% [at 10 µM] (inactive) |
| O=C(NCc1cccc(Cl)c1)c1ccc(-n2nc(C(F)(F)F)c3c2CCCC3)cc1 | -5.33% [at 0.68 µM] (inactive) |
| CCc1nc(-c2ccc(C(=O)N3CCC4(CC3)OCCO4)cc2)cs1 | 5.55% (inactive) |
| Cc1nc(-c2cccc(-c3noc(C(=O)N4CCC5(CC4)OCCO5)n3)c2)cs1 | 13.7% [at 2.6 µM] (inactive) |
| Cc1ccc(C)c(N2CCN(C(=O)c3ccc(-n4nc(C(F)(F)F)c5c4CCCC5)cc3)CC2)c1 | -23.2% (inactive) |
| COc1ccc(-c2nc(N3CCN(c4cccc(C(F)(F)F)c4)CC3)c3ccccc3n2)cc1 | 13.5% [at 5 µM] (inactive) |
| COc1ccc(-n2ncc3c(Nc4ccc(C)cc4)ncnc32)cc1 | 28.3% [at 0.68 µM] (inactive) |
| Cc1ccc(-c2nc(CN3CCN(C(=O)NC4CCCCC4)CC3)c(C)o2)cc1 | 6.38% [at 5 µM] (inactive) |
| Cc1oc(-c2cccc(Cl)c2)nc1CN1CCN(C(=O)NC2CCCC2)CC1 | 17.3% [at 10 µM] (inactive) |
| CCOc1ccc(-c2nc(CN3CCN(C(=O)NC4CCCCC4)CC3)c(C)o2)cc1 | -13.3% [at 0.16 µM] (inactive) |
| COc1ccc(CN2CCc3nc(SCc4nc(-c5cccc(C)c5)oc4C)[nH]c(=O)c3C2)cc1 | -7.54% [at 2.6 µM] (inactive) |
| O=C(CN1CCC2(CC1)N=C(c1ccc(Cl)cc1)C(=O)N2)Nc1ccc2c(c1)OCO2 | -13.7% [at 1.35 µM] (inactive) |
| Cc1ccc(C)c(-c2coc(-c3ccc(NC(=O)Nc4ccc(F)cc4)cc3)n2)c1 | -5.84% [at 0.35 µM] (inactive) |
| COc1cccc(CNC(=O)Nc2ccc(-c3nc(-c4cc(C)ccc4C)co3)cc2)c1 | 7.66% [at 0.16 µM] (inactive) |
| CCc1ccc(NC(=O)Nc2ccc(-c3nc(-c4ccccc4)co3)cc2)cc1 | 8.96% (inactive) |
| CCc1cccc(Nc2nc(-c3ccc(OC)cc3)nc3ccccc23)c1 | 18.8% [at 0.35 µM] (inactive) |
| Cc1cccc(-c2nc(Cn3c(=O)c4c(C)cc(C)nc4n(-c4ccccc4)c3=O)c(C)o2)c1 | -12.2% [at 0.35 µM] (inactive) |
| COc1ccc(NC(=O)Nc2ccc(-c3nc(-c4ccc(C)cc4C)co3)cc2)cc1OC | 23.8% (inactive) |
| Cc1ccccc1-c1nc(CN2CCN(C(=O)Nc3ccccc3C(F)(F)F)CC2)c(C)o1 | 9.13% [at 0.16 µM] (inactive) |
| CCOc1ccc(N(Cc2nc(-c3cccc(C)c3)oc2C)S(=O)(=O)c2cccs2)cc1 | 11.4% [at 10 µM] (inactive) |
| CCOc1ccc(-c2nc(CN(c3ccc(OCC)cc3)S(=O)(=O)c3cccs3)c(C)o2)cc1 | 4% (inactive) |

| Compound | max activity |
| --- | --- |
| COc1ccc(N(Cc2nc(-c3ccc(OC(C)C)cc3)oc2C)S(=O)(=O)c2cccs2)cc1 | -11.1% [at 0.35 µM] (inactive) |
| Cc1oc(-c2ccc(OC(C)C)cc2)nc1CN(c1ccccc1)S(=O)(=O)c1cccs1 | 21% (inactive) |
| COc1ccc(-c2nc(CN(c3ccc(C)cc3)S(=O)(=O)c3cccs3)c(C)o2)cc1 | -6.38% [at 0.16 µM] (inactive) |
| COc1ccc(N(Cc2nc(-c3ccc(C)cc3)oc2C)S(=O)(=O)c2cccs2)cc1 | 9.59% [at 0.35 µM] (inactive) |
| CC(C)NC(=O)CC1Nc2c3ccccc3nc(=S)n2C1=O (centres undefined) | 98.4% (inactive) |
| COc1ccc(C(=O)/C=C/c2cc(C(=O)O)cc3c2OCOC3)c(O)c1 | 24.8% [at 10 µM] (inactive) |
| CCn1cc(CN2CCCC2c2cc(C(C)C)on2)c2cc(OC)ccc21 (centres undefined) | 7.79% [at 2.6 µM] (inactive) |
| Cc1cccc(-c2nc(Cn3nnc(-c4nc(-c5cccc(Cl)c5)no4)c3C)c(C)o2)c1 | 8.17% [at 2.6 µM] (inactive) |
| O=C(C1CCC1)N1CC[C@H]2CN(Cc3cccc(Cl)c3)S(=O)(=O)[C@@H]2CC1 | -9.19% (inactive) |
| CCCc1ccc(S(=O)(=O)N2CCc3nc(-c4ccc(OC)cc4)sc3C2)cc1 | 13.1% [at 0.16 µM] (inactive) |
| O=C(Cc1ccccc1Cl)Nc1ccc(-c2nc(-c3ccccc3)co2)cc1 | 20.3% [at 2.6 µM] (inactive) |
| COc1ccccc1-c1nc(C)c(-c2ccc(SCc3ccc(F)cc3)nn2)s1 | 7.01% [at 0.35 µM] (inactive) |
| Cc1cnc(N2CCC3(CCC(CC(=O)N4CC=CC4)CC3)CC2)nc1 | 19.8% [at 10 µM] (inactive) |
| Cc1cnc(N2CCC3(CCN(CC4CC4)C3=O)CC2)nc1 | 44% (inactive) |
| CCOc1ccc(CCNc2nc(-c3ccc(Cl)cc3)nc3ccccc23)cc1OCC | -12.8% [at 0.35 µM] (inactive) |
| NCCCCCCNS(=O)(=O)c1ccc2c(Cl)cccc2c1 | 23.8% (inactive) |
| O=C(Nc1ccc(F)cc1)Nc1ccc(-c2nc(-c3ccccc3)co2)cc1 | -15.1% [at 1.35 µM] (inactive) |
| COc1ccc(CNC(=O)Nc2ccc(-c3nc(-c4cc(C)ccc4C)co3)cc2)cc1 | 11.5% (inactive) |
| COc1ccc(Cl)cc1S(=O)(=O)Nc1ccc(-c2nc(-c3ccc(C)cc3C)co2)cc1 | 11.6% [at 0.16 µM] (inactive) |
| COc1ccccc1CNC(=O)CCC1N=C2c3ccccc3N=C(SCc3ccc(Cl)cc3)N2C1=O (centres undefined) | 16% [at 2.6 µM] (inactive) |
| CCCCNC(=O)CC1N=C2c3ccccc3N=C(SCc3ccccc3Cl)N2C1=O (centres undefined) | -10.2% (inactive) |
| CCCCNC(=O)CCC1N=C2c3ccccc3N=C(SCc3ccccc3F)N2C1=O (centres undefined) | -6.88% [at 2.6 µM] (inactive) |
| CCCCNC(=O)CCC1N=C2c3ccccc3N=C(SCC#N)N2C1=O (centres undefined) | 51.3% (inactive) |
| CCCCNC(=O)CCC1N=C2c3ccccc3N=C(SCc3cc(=O)n4ccccc4n3)N2C1=O (centres undefined) | 21.9% [at 0.68 µM] (inactive) |
| CCCCNC(=O)CCC1N=C2c3ccccc3N=C(SCC(=O)OCC)N2C1=O (centres undefined) | -17.8% [at 2.6 µM] (inactive) |

| Compound | max activity |
| --- | --- |
| CCc1ccc(-c2noc(-c3nnn(Cc4nc(-c5ccc(C)cc5)oc4C)c3C)n2)cc1 | 8.04% [at 0.68 µM] (inactive) |
| COc1ccc(OC)c(S(=O)(=O)Nc2ccc(-c3nc(-c4ccc(C)c(C)c4)co3)cc2)c1 | 20.8% [at 1.35 µM] (inactive) |
| Cc1ccc(-c2nc(Cn3nnc(-c4nc(-c5ccc(C)c(C)c5)no4)c3C)c(C)o2)cc1 | -11% [at 2.6 µM] (inactive) |
| Cc1ccc(NC(=O)N2CCN(Cc3nc(-c4ccccc4C)oc3C)CC2)cc1Cl | 14% [at 1.35 µM] (inactive) |
| O=C(NCCc1csc(-c2ccccc2)n1)[C@H]1CCCN1C(=O)c1ccc(F)c(F)c1 | 13.1% [at 0.16 µM] (inactive) |
| CCc1ccc(NC(=O)N2CCc3nc(-c4ccc(OC)c(OC)c4)sc3C2)cc1 | 7.81% [at 0.16 µM] (inactive) |
| O=C1CCc2cc(NC(=O)c3cccnc3)ccc2N1 | 9.01% [at 1.35 µM] (inactive) |
| Cc1ccc(-c2coc(-c3ccc(NC(=O)c4c(F)cccc4F)cc3)n2)cc1 | 20.4% [at 5 µM] (inactive) |
| Cc1ccc(-c2nc3c(s2)CN(S(=O)(=O)c2ccc(F)cc2)CC3)cc1 | 8.68% [at 10 µM] (inactive) |
| CCc1nc(OCC(=O)Nc2ccc(C(C)C)cc2)c2ccccc2n1 | 25.6% [at 10 µM] (inactive) |
| COc1ccc(-c2nc(Nc3ccccc3Cl)c3ccccc3n2)cc1 | -9.71% [at 0.35 µM] (inactive) |
| COc1cccc(CNC(=O)Nc2ccc(-c3nc(-c4ccccc4)co3)cc2)c1 | 78.4% (inactive) |
| Cc1cccc(-c2nc(Cn3nnc(-c4nc(-c5ccccc5Br)no4)c3C)c(C)o2)c1 | 9.01% [at 2.6 µM] (inactive) |
| CCCCNC(=O)CCC1N=C2c3ccccc3N=C(SCc3ccc(C)cc3)N2C1=O (centres undefined) | 25.3% [at 2.6 µM] (inactive) |
| CN(C)c1cccc(C(=O)N2CCC3(CC2)Nc2ccc(Cl)cc2-n2cccc23)c1 | -25.9% [at 10 µM] (inactive) |
| Cc1nc(OCC(=O)Nc2cc(Cl)ccc2Cl)c2ccccc2n1 | 20.7% [at 0.68 µM] (inactive) |
| CCCc1ccc(S(=O)(=O)Nc2ccc(-c3nc(-c4ccc(C)cc4C)co3)cc2)cc1 | -16.7% [at 0.16 µM] (inactive) |
| Cc1ccc(-c2coc(-c3ccc(NS(=O)(=O)c4cccc(Cl)c4)cc3)n2)c(C)c1 | -22.9% (inactive) |
| Cc1ccc(S(=O)(=O)Nc2ccc(-c3nc(-c4ccc(C)cc4C)co3)cc2)cc1 | 12.9% [at 0.16 µM] (inactive) |
| Cc1ccc(-c2coc(-c3ccc(NS(=O)(=O)c4ccc(N5CCCC5=O)cc4)cc3)n2)c(C)c1 | -11% [at 0.68 µM] (inactive) |
| Cc1ccc(-c2coc(-c3ccc(NS(=O)(=O)c4cccc(Cl)c4C)cc3)n2)c(C)c1 | 16.4% [at 2.6 µM] (inactive) |
| Cc1ccc(-c2coc(-c3ccc(NS(=O)(=O)c4ccc(C(C)C)cc4)cc3)n2)c(C)c1 | -13.7% (inactive) |
| COc1ccc(S(=O)(=O)Nc2ccc(-c3nc(-c4ccc(C)cc4C)co3)cc2)cc1 | 26.2% [at 5 µM] (inactive) |
| Cc1ccc(-c2coc(-c3ccc(NS(=O)(=O)c4ccc(C(C)(C)C)cc4)cc3)n2)c(C)c1 | -14.9% (inactive) |
